Most compounds without a hit are left out; they make up all but 1.8% or so of the library.
TRPML1 inh: inhibitors of human TRPML1 channel. Q9GZU1. TRPML1-inducible cells, Ca2+ dye fluorescence, FDSS; active compounds read low; inhibition of EC80 agonist-evoked calcium signal. activity change, negative = inhibition, % (no concentration beside the values). hit rate 0.02% among 390,000; in the data active means activity change below about -50%; inconclusive means between about -30% and that limit;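 further: stimulus is agonist 54-4 at its EC80 concentration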
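Tet-induced TRPML1-DL cells loaded with Ca8 no-wash calcium dye were read kinetically on FDSS. Compound addition was followed by EC80 agonist 54-4 (4 uM final); inhibition was read over 110 s.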
GLP1R cytotox: cytotoxicity in counter-screen for GLP-1R inverse agonists; HEK293 cAMP-luciferase reporter cells, luminescence, 24 h; AID 624418; Potency, µM (top dose mostly 38.3 µM), most hits filed as inhibitors; hit rate 0.13% among 410,000;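 further: loss of luciferase light is scored as toxicity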
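Luminescence readout: signal drop marks cytotoxicity. Plated cells grew 12 h at 37 °C, 5% CO2, received 23 nL compound for 24 h, then got luciferase reagent, read after 12 min at RT.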
GLP-1R agonist: agonists of human GLP-1 receptor. P43220. HEK293 GLP-1R CRE-luciferase, luminescence, 4-6 h; cells express a hypersensitive GLP-1R form. Potency, µM (highest dose often 45.6 µM), usual class: activators. hit rate 0.007% among 380,000
Target sequence (P43220 whole entry, looked up): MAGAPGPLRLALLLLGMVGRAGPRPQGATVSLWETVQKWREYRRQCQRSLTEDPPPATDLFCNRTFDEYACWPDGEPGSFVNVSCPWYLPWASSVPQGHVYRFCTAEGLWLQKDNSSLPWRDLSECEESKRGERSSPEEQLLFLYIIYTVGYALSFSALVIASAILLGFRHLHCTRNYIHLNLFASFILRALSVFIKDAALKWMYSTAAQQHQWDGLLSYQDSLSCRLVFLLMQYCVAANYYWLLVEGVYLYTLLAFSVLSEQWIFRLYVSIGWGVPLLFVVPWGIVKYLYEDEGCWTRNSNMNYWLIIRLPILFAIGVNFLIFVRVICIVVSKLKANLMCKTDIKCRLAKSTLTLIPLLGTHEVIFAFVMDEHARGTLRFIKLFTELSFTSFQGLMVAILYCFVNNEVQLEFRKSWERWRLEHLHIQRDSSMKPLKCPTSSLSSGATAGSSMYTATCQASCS
GLP1R inv ag: inverse agonists of human GLP-1 receptor | P43220 | HEK293 GLP-1R CRE-luciferase, luminescence, 24 h; GLP-1R form is constitutively active | Potency, µM (series often up to 38.3 µM), actives largely listed as inhibitors | hit rate 1.6% among 410,000 | AID 624417; further: nearly all actives have a fitted effect of over 55% in size
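Assay principle: reduced luminescence from a cAMP-responsive reporter in HEK293 cells co-expressing a constitutively active GLP-1R. Conditions: 24 hr compound incubation, 37 deg C, 5% CO2.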
TRPML1 ag: human mucolipin-1 channel agonism. hit rate 0.12% among 410,000. Q9GZU1. TRPML1-expressing cells, Ca2+ dye fluorescence, FDSS. activation, % (test concentration not listed). AID 624414; in the data active means activation above about 50%; inconclusive means mostly about 30% to 49%
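Cells: TRPML1-DL, 1X Tet inducer, ~16 h at 37 degrees C/5% CO2. Dye: ABD Ca8 no-wash + quencher, 45-90 min RT. Read: 10 s baseline, compound add, 110 s agonist phase; 54-4 EC80 (4uM final), 110 s antagonist phase.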
Each line names hits and unclear results; the compound was inactive in the other large screens. Unless noted, the call rests on the fitted dose curve; in most records, active means well fitted curve in the direction sought with a large enough effect; inconclusive means small, poorly fitted or top-dose-only effect, or another doubt; inactive means no such curve, though single readings can be large; an effect the other way counts as inactive or inconclusive.

Cc1cccc(Sc2c(C=O)c3ccccc3n2C)c1	GLP1R inv ag 2.8µM
Cc1cc(/C=N/Nc2ncnc(N)c2[N+](=O)[O-])c(C)n1-c1ccccc1	GLP1R cytotox inconclusive, GLP1R inv ag 2.2µM
COCCNC(=S)N/N=C(\C)c1cccc(OC)c1	GLP1R cytotox inconclusive, GLP1R inv ag 4µM
Nc1cccc(/C=C/c2ccnc3ccccc23)c1	none (no result: TRPML1 inh, GLP1R cytotox, GLP-1R agonist, GLP1R inv ag)
Cc1cccc(N2CCN(C(=O)Cn3ncc4c3-c3cc(C)ccc3OC4)CC2C)c1 (configuration not stated)	GLP1R inv ag 11µM (no result: GLP-1R agonist)
CC1=C(c2ccc(F)cc2)S(=O)(=O)N=C1N1CCC(C(=O)NCCc2cccc(C)c2)CC1	none (no result: GLP-1R agonist)
Cc1cccc(C)c1OCCNC(=O)OCc1ccccc1	TRPML1 inh inconclusive, GLP1R inv ag 11µM
O=C(CSc1cc(Cl)ccc1Cl)NC1CCCc2ccccc21 (configuration not stated)	GLP1R inv ag inconclusive
COc1ccc(CN2CCC(Oc3cc(C(=O)NC4CC4)ccc3OC)CC2)c(O)c1	GLP1R inv ag inconclusive
Cc1ccsc1/C=N/Nc1ccc(C(=O)O)cc1	GLP1R inv ag inconclusive
c1ccc2c(CCC3CCNCC3)c[nH]c2c1	none (no result: TRPML1 inh, GLP1R cytotox, GLP1R inv ag, TRPML1 ag)
CCN(Cc1nc(-c2ccc(OC)c(OC)c2)no1)S(=O)(=O)c1ccc(OC)cc1	none (no result: GLP-1R agonist)
COc1ccc(C(=O)N2C=Cc3ccccc3C2C#N)cc1 (configuration not stated)	GLP1R inv ag inconclusive
CCCCN(C)S(=O)(=O)c1cc(-c2cc(C)no2)ccc1C	GLP1R inv ag inconclusive (no result: GLP-1R agonist)
CCOC(=O)c1c(-c2ccc(-c3ccccc3)cc2)csc1NC(=O)CNCCN(C)C	GLP1R inv ag 10µM
CSCCC(NS(=O)(=O)c1cccc(C(F)(F)F)c1)C(=O)Nc1ccccc1N1CCCC1 (configuration not stated)	GLP1R inv ag 10µM
Cc1ccc(OCC(=O)Nc2ccc3nc(SCC(=O)Nc4ccc(C)cc4C)sc3c2)cc1	none (no result: GLP-1R agonist)
O=C1NC2CCCCN2C12CCN(CCCN1c3ccccc3CCc3ccc(Cl)cc31)CC2 (configuration not stated)	none (no result: TRPML1 inh, GLP1R cytotox, GLP1R inv ag, TRPML1 ag)
COc1ccc(C(=O)N/N=C/c2ccc(OC)c(CN3CCN(c4ccc(F)cc4)CC3)c2)cc1	none
CCN(CCCNC(=O)CSc1cc(=O)n(CC)c2ccccc12)c1cccc(C)c1	GLP1R inv ag inconclusive (no result: GLP-1R agonist)
OCCN1CCN(CC(O)COC(c2ccc(F)cc2)c2ccc(F)cc2)CC1 (configuration not stated)	GLP1R inv ag 3.5µM
O=C(Nc1ccccc1)c1cc(C2CCCCN2C(=O)CCCc2ccccc2)on1 (configuration not stated)	GLP1R inv ag inconclusive (no result: TRPML1 inh)
CCCNC(=S)Nc1cc2oc3ccccc3c2cc1OC	GLP1R inv ag 8.91µM
CC(C)Cn1c(SCC(=O)N2CCCc3ccccc32)nc2ccccc2c1=O	GLP1R inv ag 2.51µM
COc1cc(OC)cc(C(=O)N(Cc2ccco2)Cc2cccs2)c1	none (no result: TRPML1 inh, GLP1R cytotox, GLP-1R agonist, GLP1R inv ag)
O=C(NCCn1cc(SCc2ccc(F)cc2)c2ccccc21)c1c(F)cccc1F	GLP1R inv ag inconclusive
CCOc1ccc(NC(=O)CSc2nnc(CC)c(CC)n2)cc1	none (no result: GLP-1R agonist)
Cc1ccccc1OCC(=O)NCC(=O)OCC(=O)c1ccc(F)cc1	none (no result: TRPML1 inh, GLP1R cytotox, GLP-1R agonist, GLP1R inv ag)
Cc1cc(C)c(S(C)(=O)=O)c(Oc2ccc(C(C)(C)C)cc2)n1	GLP1R inv ag 11µM
COc1ccc(NC(=O)CN2C(=O)C3(SCC(=O)N3c3cccc(OC)c3)c3ccccc32)cc1 (configuration not stated)	none
CN(C)S(=O)(=O)c1cccc(NC(=S)NC23CC4CC(CC(C4)C2)C3)c1	GLP1R inv ag 7.94µM
CC(=O)OC1CCC2(C)C(=CCC3C2CCC2(C)C(C(C)=O)CCC32)C1 (configuration not stated)	none (no result: TRPML1 inh, GLP1R cytotox, GLP1R inv ag, TRPML1 ag)
CCOC(=O)c1nn(-c2ccc3c(c2)CCN3C(C)=O)cc1O	GLP1R inv ag 11.2µM
Cn1c(-c2c(N)n(C3CCCC3)c3nc4ccccc4nc23)nc2ccccc21	GLP1R inv ag 4µM
COc1cccc(-c2ccc(=O)n(CC(=O)NCCN3CCOCC3)n2)c1	TRPML1 inh -63
COc1ccc(O)c(/C=N/NC(=S)NCCc2ccccc2)c1	GLP1R inv ag 2.2µM
Cc1ccc(Sc2ccc(NC(=O)CCN3C(=O)NC4(CCCC4)C3=O)cc2)c(C)c1	GLP1R inv ag 11.2µM
COc1cc2c(cc1NC(=O)Nc1ccc(C)cc1)oc1ccccc12	GLP1R inv ag 1.78µM
CCCN(CCC)C(=O)c1c[nH]c2ccc(S(=O)(=O)N(C)c3ccc(Cl)cc3)cc2c1=O	none (no result: GLP-1R agonist)
Cc1ccc(-c2nc3cc(C(C)C)ccc3o2)cc1NC(=O)c1cccs1	GLP1R inv ag inconclusive
Cc1cccc(NC(=S)N=Nc2c(O)[nH]c3ccccc23)c1	GLP1R cytotox 10µM, GLP1R inv ag 10µM
CC(=O)Nc1ccc(/C(C)=N/Nc2nc(Nc3cccc4ccccc34)nc(N3CCOCC3)n2)cc1	GLP1R inv ag 2.82µM
O=C(N1CCN=C1SCc1cccnc1)C12CC3CC(CC(C3)C1)C2	GLP1R inv ag 3.5µM
CCN1CCN(Cc2ccc(NC(=O)c3cc(NC(=O)C(=O)c4c[nH]c5ccccc45)cc(OC)c3)cc2C(F)(F)F)CC1	GLP1R cytotox inconclusive, GLP1R inv ag 10µM
CCNC(=S)Nc1cc2oc3ccccc3c2cc1OC	GLP1R cytotox inconclusive, GLP1R inv ag inconclusive
CCCCCOC(=O)C1=C(C)Nc2nnnn2C1c1ccccc1Cl (configuration not stated)	GLP1R inv ag 10µM
CCSc1ncc(Cl)c(C(=O)N(Cc2ccccc2Cl)C2CCS(=O)(=O)C2)n1 (configuration not stated)	none (no result: GLP-1R agonist)
CC1CN(Cc2ccccc2)c2ccccc2NC1=S (configuration not stated)	GLP1R cytotox inconclusive, GLP1R inv ag 11.2µM
N#Cc1ccccc1Sc1ccccc1C(=O)OCC(N)=O	none
O=C(CN1CCCCCCC1)NC(=O)NC1CCCCC1	GLP1R inv ag 4µM
COc1ccc(C(=O)NC2CC2)cc1OC1CCN(Cc2ccc(F)cc2Cl)CC1	GLP1R cytotox inconclusive, GLP1R inv ag 10µM
O=C(c1ccccc1)C1OC1C(=O)c1ccccc1 (configuration not stated)	GLP1R inv ag inconclusive
O=C(NCCC1=CCCCC1)C(=O)NCC(c1ccco1)N1CCN(c2ccccc2)CC1 (configuration not stated)	none
O=C(NCCSc1c[nH]c2ccccc12)c1ccc(Br)o1	GLP1R inv ag inconclusive
Cc1cc(NC(=O)c2cccc(COc3ccc(Br)cc3)c2)no1	GLP1R inv ag 1µM
O=S1(=O)CCOC[C@H](c2ccccc2)N1Cc1ccc(Cl)c(Cl)c1	none (no result: TRPML1 inh, GLP1R cytotox, GLP-1R agonist, GLP1R inv ag)
COc1cc(C)c2ccccc2n1	none (no result: TRPML1 inh, GLP1R cytotox, GLP-1R agonist, GLP1R inv ag)
CCOC(=O)c1c(NC(=O)c2noc3c2CC(C(C)(C)C)CC3)sc2c1CCCC2 (configuration not stated)	none (no result: GLP-1R agonist)
O=C(CC1SC(=Nc2ccccc2)N(CCc2c[nH]c3ccccc23)C1=O)Nc1ccccc1F (configuration not stated)	GLP1R cytotox inconclusive, GLP1R inv ag 6.31µM

From PubChem BioAssay
